PREPL inhibitor – inhibits the human prolyl oligopeptidase-like enzyme. Q4J6C6. recombinant PREPL, fluorescence polarization activity-based probe. inhibition, % at 5.96 µM. 0.68% of 320,000 active; in the data active = inhibition above about 43%
Target sequence (Q4J6C6 whole entry, looked up): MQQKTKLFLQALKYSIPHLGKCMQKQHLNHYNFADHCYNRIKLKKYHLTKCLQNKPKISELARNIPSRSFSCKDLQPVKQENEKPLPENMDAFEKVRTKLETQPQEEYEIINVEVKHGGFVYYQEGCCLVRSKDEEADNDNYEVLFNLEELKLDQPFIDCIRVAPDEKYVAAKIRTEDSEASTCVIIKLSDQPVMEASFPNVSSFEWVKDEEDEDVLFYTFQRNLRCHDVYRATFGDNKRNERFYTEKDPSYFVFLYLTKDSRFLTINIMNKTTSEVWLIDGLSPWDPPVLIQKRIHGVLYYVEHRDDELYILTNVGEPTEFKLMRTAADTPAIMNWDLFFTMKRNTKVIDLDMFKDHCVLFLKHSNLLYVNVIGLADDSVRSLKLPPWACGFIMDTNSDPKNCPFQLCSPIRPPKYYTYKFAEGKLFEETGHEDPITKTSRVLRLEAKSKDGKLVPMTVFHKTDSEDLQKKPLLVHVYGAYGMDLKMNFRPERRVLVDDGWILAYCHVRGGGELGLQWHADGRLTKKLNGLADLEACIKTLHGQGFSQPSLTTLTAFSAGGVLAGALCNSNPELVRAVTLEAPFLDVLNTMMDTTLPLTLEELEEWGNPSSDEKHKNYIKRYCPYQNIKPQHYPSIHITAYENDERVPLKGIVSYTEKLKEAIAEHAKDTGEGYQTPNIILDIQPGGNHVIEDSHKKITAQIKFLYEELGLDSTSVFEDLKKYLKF
Hck-Nef inh – inhibitors of human Hck kinase activated by Nef; Recombinant Hck-YEEI plus Nef, Z-Lyte FRET kinase assay; inhibition, % at 20 µM; 0.68% of 220,000 active;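 active = Hck-Nef kinase inhibition above about 50%, limit read from the data; inactive = inhibition below that limit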
p97 ATPase inh – human p97 ATPase inhibition; recombinant p97 ATPase, Kinase-Glo ATP luminescence, 3 h; P55072; inhibition, % at 8 µM; 0.42% of 220,000 active; AID 1481; in the data active = inhibition above about 15%
Rin1 Abl inh – human Rin1-Abl interaction inhibition. TR-FRET Rin1/Abl binding, biochemical. P00519+Q13671. inhibition, % at 7.35 µM. 0.4% of 360,000 active; in the data active = inhibition above about 5%, passing the limit was not always enough
LYPLA1 counter – counter-screen for PME1 inhibitors: inhibitors of human LYPLA1; inhibition, % at 5.9 µM; AID 2174; O75608; 0.16% of 320,000 active; recombinant LYPLA1, FP-Rh probe fluorescence polarization;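 active = inhibition above the mean of all tested compounds plus 3 SD, set per campaign, cut at about 14% in these data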;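 note: inhibitors block serine hydrolase probe labeling of LYPLA1 so polarization falls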
LYPLA2 inh – counter-screen for PME1 inhibitors: inhibitors of human LYPLA2 | O95372 | recombinant LYPLA2, FP-Rh probe fluorescence polarization | inhibition, % at 5.9 µM | 0.38% of 320,000 active;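 active = inhibition above the screen-wide mean plus 3 SD, limit set per campaign, cut at about 26% in these data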
A number is an active result; n = inactive; x = not tested or not shown; + = active, no number. A selection: hits, their analogues and other compounds. The true share with any hit is near 1.7%.

SMILES | PREPL inhibitor | Hck-Nef inh | p97 ATPase inh | Rin1 Abl inh | LYPLA1 counter | LYPLA2 inh
O=C(Nc1ccc(C2=NCCN2)cc1)c1ccc(C(=O)Nc2ccc(C3=NCCN3)cc2)c([N+](=O)[O-])c1 | 45 | n | n | n | n | n
Cc1ccc(N2CC3=C(C2=O)C(c2ccccc2)NC(=O)N3C)cc1 (stereo not given) | n | n | n | n | n | n
CCOC(=O)C1=CNS(=O)(=O)NC1c1ccc(OC(C)=O)cc1 (stereo not given) | x | x | x | n | x | x
COCCNC(=S)NCCCNc1nc2cc3c(cc2cc1C#N)OCO3 | n | 70 | n | n | n | n
COc1cccc(-c2csc(N3CCN(CC(=O)Nc4ccc5c(c4)OCO5)CC3)n2)c1 | 55 | n | n | n | n | n
COc1cc(/C=C(/C#N)c2nc3ccccc3[nH]2)ccc1OC(=O)c1ccco1 | 83 | n | n | n | n | n
C#CCOCCOCCOCCNc1nc(N2CCN(C(=O)CCCCCCCCCCNC(=O)Cn3cc(CCCCCN)nn3)CC2)nc(N2CCN(C(=O)CCCCCCCCCCNC(=O)[C@@H]([C@H](C)O)n3cc(C)nn3)CC2)n1 | n | x | x | 11 | n | n
O=C(O)CN1C(=O)/C(=C\c2cc(Br)ccc2OCc2ccccc2Cl)SC1=S | n | x | x | n | n | n
Cc1nc(C(=O)NC2CCOCC2)sc1C1(C)CC(c2ccccc2)=NO1 (stereo not given) | n | n | x | n | n | n
CN(C(=S)Nc1ccc(Oc2ccccc2)cc1)c1ccc(O)cc1 | n | n | n | n | n | n
COc1ccc(C2=NOC(C(=O)Nc3ccc4c(c3)OCCO4)C2)c(OC)c1 (stereo not given) | n | x | x | n | n | n
C#CCOCCOCCOCCNc1nc(N2CCN(C(=O)CCCCCCCCCCNC(=O)[C@H]([C@@H](C)CC)n3cc(CCCCN=C(N)N)nn3)CC2)nc(N2CCN(C(=O)CCCCCCCCCCNC(=O)[C@@H]([C@H](C)O)n3cc(C)nn3)CC2)n1 | n | x | x | 14 | n | n
NNC(=O)C1C(O)CCC2CN3CCc4c([nH]c5ccccc45)C3CC21 (stereo not given) | x | x | x | n | x | x
COCCn1c(SCc2ccc(C(=O)OC)o2)nnc1-c1c[nH]c2ccccc12 | n | n | n | 11 | n | n
C#CCOCCOCCOCCNc1nc(N2CCN(C(=O)CCCCCCCCCCNC(=O)[C@H](CCCN=C(N)N)n3cc(C[C@@H](C)CC)nn3)CC2)nc(N2CCN(C(=O)CCCCCCCCCCNC(=O)[C@@H]([C@H](C)CC)n3cc(CCCCCN)nn3)CC2)n1 | 60 | x | x | x | n | n
Cc1cnc(NC(=O)c2ccc(OCC3CCCO3)cc2)s1 (stereo not given) | n | 59 | n | n | n | n
CN(C)c1ccc(/C=C/c2ccc3ccccc3n2)cc1 | 60 | n | n | n | n | n
CCOc1ccc(Nc2nc(N3CCOCC3)nc(N3CCOCC3)n2)cc1 | n | x | x | n | n | n
OCC[C@H]1C[C@@H](O)[C@H](O)[C@@]2(OCc3ccccc32)O1 | n | x | x | n | n | n
Brc1ccc(CSc2ccc3nnc(-c4ccccn4)n3n2)cc1 | 45 | n | n | n | n | n
O=S(=O)(c1ccc(NC(=S)N2CCN(c3ccc(O)cc3)CC2)cc1)N1CCOCC1 | n | n | n | n | n | 35
COc1cc2ncnc(NCc3cccc(Cl)c3)c2cc1OC | n | 65 | n | n | n | n
Nc1ccc(N)c(C(=O)O)c1 | n | x | x | 13 | n | n
CCOc1ccc(Nc2nc(NCCN3CCOCC3)nc(OC)n2)cc1 | n | n | 15 | n | n | n
Cc1cccc(NC(=O)COC(=O)c2cccc3c2C(=O)c2ccccc2C3=O)c1C | 59 | n | n | n | n | n
SMILES | PREPL inhibitor | Hck-Nef inh | p97 ATPase inh | Rin1 Abl inh | LYPLA1 counter | LYPLA2 inh
COc1cccc2c1OC1(C)CC2NC(=O)N1c1cccc(C(=O)N2CCN(c3ccccc3)CC2)c1 (stereo not given) | n | n | n | n | n | n
Nc1[nH]nc2ncc3cc4ccccc4nc3c12 | n | 67 | n | n | n | n
CC1c2ccccc2-c2ccccc2N1C (stereo not given) | x | x | x | n | x | x
CCc1cc2c(SCC(=O)NC3CC3)ncnc2s1 | n | x | x | n | x | x
CC1CC(C)CN(C(=O)c2cccc(N3C(=O)c4ccccc4C3=O)c2)C1 (stereo not given) | n | x | x | n | n | n
O=C(Nc1ccccc1Cl)NC1(C(=O)NCc2cccnc2)CCCCC1 | n | x | x | n | n | n
Cc1ccccc1C(=O)NNC(=O)c1cccc(Br)c1 | n | x | x | n | n | n
Cn1cc(C(=O)c2ccc(Cl)cc2Cl)cc1C(=O)N/N=C(\N)COc1ccc(F)cc1 | n | n | n | n | n | n
CCS(=O)(=O)C1=NN2C(=N)/C(=C\c3ccc(OC(=O)c4ccco4)c(OC)c3)C(=O)N=C2S1 | 51 | x | x | n | n | n
CSC1=NCCN1C(=O)c1ccc(S(=O)(=O)N(C)C)cc1 | n | n | 15 | n | n | n
OCC[C@@H]1C[C@@H](O)[C@H](O)[C@]2(Cc3ccccc3CCO2)O1 | n | x | x | n | n | n
CCOc1ccc(C(C)=O)cc1COC(=O)c1ccccc1C(=O)N(C)Cc1ccccc1 | x | x | x | n | x | x
CC1=C(C#N)C2(O)C(=O)c3ccccc3C2(O)N1 (stereo not given) | n | n | n | n | n | n
Cc1cc(C(=O)NCCc2ccc(S(N)(=O)=O)cc2)c(C)o1 | n | x | x | n | n | n
CCC(=O)Nc1nnc(SCc2ccc(F)cc2)s1 | n | n | n | n | n | n
CC(C)Sc1nc(-c2cccs2)nc2c1c(=O)n(C)c(=O)n2C | x | 53 | n | x | x | x
COc1ccccc1OCC(=O)OCC(=O)NCCN1C(=O)CSC1=O | n | n | n | n | n | n
CCn1c(=O)c2cc(C(=O)NC(C)C)sc2c2ccccc21 | n | n | 15 | n | n | n
Cc1cccn2c(=O)c(/C=N/O)c(NCc3ccccc3)nc12 | n | n | n | n | n | n
Cc1nc(C)c(-c2csc(Nc3cccc(O)c3)n2)s1 | n | 51 | n | n | n | n
Nc1c2c(nc3sc4c(c13)CCCC4)CCCCCC2 | n | 59 | n | n | n | n
CCn1c(N2CCC(Cc3ccccc3)CC2)nc2c1c(=O)[nH]c(=O)n2C | 57 | n | n | n | n | n

Compound activity: PubChem BioAssay, several laboratories
